In PubChem BioAssay AID1377 (University of Pittsburgh Molecular Library Screening Center, 2008):
About 830 (0.38%) of roughly 220,000 compounds were called active. Shown is part of a subset that was picked to be rich in actives. A number with no mark means an inactive call.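 The calls were made as follows: active = activation, scaled between plate controls, above about 75% (limit read from the data); inactive = activation under that limit.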

Assay: rescue of L929 cells from zVAD death – primary screen (AID 1377);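 also: 0% = zVAD with DMSO and 100% = DMSO alone without zVAD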
Conditions: L929 zVAD necroptosis rescue, ATP luminescence, 24 h, at 10 µM, active compounds read high; with zVAD 60 µM unless noted

| Compound | viability rescue |
| --- | --- |
| COCC(=O)N=Nc1c(O)[nH]c2ccccc12 | -0.49% [with zVAD 20 µM] |
| O=C(C/C(=N\NC(=O)c1ccccc1Br)C(F)(F)F)c1cccs1 | 0.26% |
| C=CCO/N=C/C1=C(O)C(C(=O)OC)C(C)(C)CC1=O (stereo unspecified) | 4.04% |
| Cc1ccc(C(=O)Nc2ccccc2C(=O)NC2CCCCC2)cc1S(=O)(=O)N1CCOCC1 | -0.61% |
| Cc1ccccc1C(=O)N1CCC(C(=O)Nc2ccc(S(=O)(=O)N(C)C(C)C)cc2)CC1 | -0.58% |
| COC(=O)c1[nH]c2ccccc2c1NS(=O)(=O)c1ccc(OC)cc1OC | -0.08% |
| C=CCNC(=O)CC12CC3CC(C1)CC(CC(=O)NCC=C)(C3)C2 | 0.48% |
| Cc1ccc2[nH]c3c(=O)n(Cc4ccccn4)cnc3c2c1 | 0.13% [with zVAD 20 µM] |
| O=C(Cn1cnc2ccccc2c1=O)Nc1cccc(S(=O)(=O)N2CCCCC2)c1 | 2.04% |
| O=C(Nc1cccc(F)c1)N1C2CCC1CC(O)(c1cccnc1)C2 (stereo unspecified) | 0.67% |
| c1ccc2c(c1)CSc1sccc1C2=C1CCNCC1 | 1.55% |
| CCN(c1ccccc1)S(=O)(=O)c1ccc(C(=O)Nc2nccs2)cc1 | 0.94% |
| CC(=O)c1ccc(S(=O)(=O)N2CCN(c3nc4c(C)c(C)ccc4cc3C#N)CC2)cc1 | 1.16% |
| CN(C)S(=O)(=O)Oc1ccccc1C(=O)Nc1ccccc1Cl | -0.16% |
| CC(=O)NCCC(=O)Nc1cc(S(=O)(=O)N2CCOCC2)ccc1N1CCOCC1 | 0.76% |
| COc1ccc(Nc2nc(Cl)nc(NCc3ccco3)n2)cc1 | 0.2% [with zVAD 20 µM] |
| Cc1ccc(CNC(=O)CCNS(=O)(=O)c2ccc(Br)s2)cc1 | 3.55% |
| CC1CCCCC1NC(=O)/C(C#N)=C/C=C/c1ccccc1[N+](=O)[O-] (stereo unspecified) | 77% (active) |
| O=C(/C=C/c1ccccc1[N+](=O)[O-])OC1CCCCC1=O (stereo unspecified) | -0.52% |
| COc1cc2nc(Cl)nc(NCCO)c2cc1OC | 0.24% |
| CC(=O)NC1C(Oc2ccc(C=O)cc2)OC(COC(C)=O)C(OC(C)=O)C1OC(C)=O (stereo unspecified) | 1.66% |

| Compound | viability rescue |
| --- | --- |
| COc1ccccc1/C=C/CN1CCC(CO)(Cc2ccccc2)CC1 | 0.85% |
| Cc1ccc(NC(=O)c2ccccn2)cc1S(=O)(=O)N1CCOCC1 | 1.5% |
| CC1CCCC(C)N1/N=C/c1ccccc1OC(F)F (stereo unspecified) | 2.14% |
| O=C(CCN1CCN(c2ccccc2)CC1)NNC(=S)Nc1ccccc1 | 1.61% |
| Clc1cc(-c2ccc(/C=N/n3cnnc3)o2)ccc1Br | -0.31% |
| Cc1ccccc1NC(=O)CSC1=NCCN1 | 101% [with zVAD 20 µM] (active) |
| Cc1nnc(OCC(=O)NCCC2=CCCCC2)c2ccccc12 | 0.41% |
| CC(C)C(=O)Nc1ccc2c3c(cccc13)CC2 | 1.59% [with zVAD 20 µM] |
| Cc1oc(C(N)=O)cc1COc1ccc(C(N)=O)cc1 | 1.12% |
| COc1cc(/C=N/Nc2nc3ccccc3s2)ccc1O | 77.5% (active) |
| CC(C)=CCN1CCN(Cc2ccc(Oc3ncccn3)cc2)CC1CCO (stereo unspecified) | -0.77% |
| COC(=O)Cn1cc(/C=C/[N+](=O)[O-])c2ccccc21 | -0.01% |
| O=C(/C=C/c1cccs1)NCc1cccnc1 | 0.04% |
| Cc1ccc(NC(=O)C/C(N)=N/O)cc1Cl | 1.11% |
| COc1ccc(C(=O)NNC(=O)c2cnccn2)cc1[N+](=O)[O-] | -0.17% |
| Cc1cc(NC(=O)c2cnn3cccnc23)n(-c2ccccc2)n1 | 77.7% (active) |
| CCN1CCCC1CNC(=O)c1cc2c(=O)n(C)c3ccccc3c2n1C (stereo unspecified) | 22.7% [with zVAD 20 µM] |
| COc1ccc(-c2nc3cnccn3c2NC(C)(C)CC(C)(C)C)cc1O | 0.13% |
| Cn1ccc(NC(=O)Nc2ccc(Cl)cc2)n1 | 75.5% (active) |
| COc1ccc(Nc2nc(-c3ccccc3)cs2)cc1 | 0.79% |
| CCNc1nc(NCC)nc(N/N=C/c2ccc(O)c(OC)c2)n1 | 0.27% |

| Compound | viability rescue |
| --- | --- |
| CCOC(=O)N1CCN(C(=O)COc2ccc(Cl)cc2C)CC1 | 0.53% |
| C[C@@H]1C[C@@H]2O[C@H]2/C=C\C=C\C(=O)Cc2c(Cl)c(O)cc(O)c2C(=O)O1 | 83% (active) |
| OCC(CO)(CO)NCc1ccc(-c2ccccc2)cc1 | 3.78% |
| Clc1ccc2nc(-c3ccccc3)nc(C(Cl)Cl)c2c1 | 37.5% |
| COC(=O)C1=C(C(=O)OC)[C@@H]2N(C)c3ccccc3[C@@]23C[C@@H](C(=O)OC)N(C(C)=O)C3=N1 | 0.26% |
| Clc1ccc(-c2cc(-c3ccccn3)on2)c(Cl)c1 | -0.1% |
| CCOc1ccc(C(=O)Nc2nccs2)cc1[N+](=O)[O-] | 80.9% (active) |
| Cc1cccc(NC(=O)CSc2nc3c(c(=O)[nH]2)CCCC3)c1C | 0.25% |
| O=S(=O)(NC1CC1)c1ccc2c3c(cccc13)CC2 | 2.42% |
| CC(=O)Nc1cccc(-c2csc(Nc3cccc(C)n3)n2)c1 | 0.49% [with zVAD 20 µM] |
| Cc1ccccc1NC(=O)NC1(C(=O)N2CCCC2)CCCCC1 | 4.41% |
| Cc1[nH]c(=O)c(C(=O)/C=C/c2ccccc2)c2c1CCCC2 | 79.8% [with zVAD 20 µM] (active) |
| O=C(COC(=O)/C=C/c1nc2ccccc2s1)Nc1ccccc1Oc1ccccc1 | 0.66% |
| O=C(Nc1cccc2c1N(C(=O)c1ccco1)CCC2)c1ccco1 | -0.96% |
| CCOC(=O)C1(CCOc2ccccc2)CCN(C(=O)c2cncs2)CC1 | -0.01% |
| CCOc1cccc2c1OC1(CCCCC1)N1N=C(c3cccnc3)CC21 (stereo unspecified) | 1.15% |
| COc1ccc(Nc2ncc(F)c(N3CCOCC3)n2)cc1 | 75.1% (active) |
| COc1ccc2nc(Nc3nc4ccc(NC(C)=O)cc4s3)sc2c1 | 0.58% |
| COc1ccccc1-n1cnc2cc(C(=O)NCC3CCCO3)ccc21 (stereo unspecified) | 1.84% |
